A selection: hits, their analogues and other compounds. The true share with any hit is near 19%.
TDP1 cell noCPT: qHTS for Inhibitors of human tyrosyl-DNA phosphodiesterase 1 (TDP1): qHTS in cells in absence of CPT | 420,000 tested, 15% active | DT40 Tdp1-/- hTDP1 cells, no CPT, ATP luminescence, 48 h | Potency, µM (top dose mostly 46.2 µM), hits mostly inhibitors; note: nearly all actives have a fitted effect of over 55% in size
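DT40 Tdp1-/-;hTDP1 cells, no CPT (DMSO vehicle only), 400 cells/well; compounds pin-transferred; ≥48 hr, 37 °C; CellTiter-Glo 30 min RT dark, luminescence read.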
HT1080NT lethal: kills 2HG-producing HT-1080-NT fibrosarcoma cells. Potency, µM (doses to about 46.1 µM), hits mostly cytotoxic. HT-1080-NT fibrosarcoma viability, CellTiter-Glo ATP luminescence, 48 h. 360,000 tested, 1.6% active;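 note: NT is the 2HG producing partner of a matched IDH1 knockdown line; nearly all actives have a fitted effect of over 55% in size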
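750 cells/well, RPMI + 5% FBS; 2 h settle, compound pin-transfer, 48 h at 37 degrees C. CellTiter-Glo 10 min RT, luminescence. Normalized to DMSO and media-only wells.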
HT1080 IDH1KD tx: toxicity to HT-1080 IDH1 knockdown cells (counter line). HT-1080 IDH1 knockdown viability, ATP luminescence, 48 h. AID 686971. 360,000 tested, 2% active. Potency, µM (top dose mostly 46.1 µM), most hits filed as cytotoxic
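HT-1080-IDH1KD cells (IDH1 knocked down), 750/well in RPMI with 5% FBS, treated with compound 48 h at 37 degrees C. Viability by CellTiter-Glo luminescence, normalised to DMSO and no-cell wells; concentration-response curves classed.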
TDP1 cell CPT: growth inhibition of DT40 Tdp1-/-;hTDP1 cells with camptothecin (screen for TDP1 inhibitors) | chicken DT40 Tdp1-/-;hTDP1 cells + 20 nM CPT, ATP luminescence, 48 h | Potency, µM (doses to about 46.2 µM), most hits filed as inhibitors | 420,000 tested, 12% active | AID 686979; note: nearly all actives have a fitted effect of over 55% in size
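Chicken DT40 Tdp1-/- cells stably complemented with human TDP1 were seeded at 400 cells/well in medium containing 20 nM camptothecin, exposed to pin-transferred compounds, and grown at 37 °C for at least 48 hr. Viability was read as ATP luminescence.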
KB-3-1 cytotox: KB-3-1 parental cell cytotoxicity | KB-3-1 viability, CellTiter-Glo ATP luminescence, 72 h | Potency, µM (top dose mostly 46.1 µM), actives largely listed as cytotoxic | 400,000 tested, 1.4% active | AID 1347075; note: nearly all actives have a fitted effect of over 60% in size
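Multi-concentration cytotoxicity screen in KB-3-1 cells grown in DMEM lacking phenol red with 10% FBS. After 72 h at 37 °C with compound, ATP-dependent luminescence was recorded.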
KB-V1 MDR tox: kills drug-selected multidrug resistant KB-V1 cells | KB-V1 MDR cells viability, CellTiter-Glo, 72 h | Potency, µM (highest dose often 46.1 µM), usual class: cytotoxic | 400,000 tested, 3.4% active; note: nearly all actives have a fitted effect of over 60% in size
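Compound-treated KB-V1 multidrug-resistant cells, 72 h, 37 degrees C; viability by CellTiter-Glo. Fitted qHTS curves give the values.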
Numbers stand for hits; . = inactive; ? = inconclusive; / = no result given; [ ] = dose if it differs, or a comment. Calls come from the whole dose curve; as a rule, active = well fitted curve in the direction sought with a large enough effect; inconclusive = small, poorly fitted or top-dose-only effect, or another doubt; inactive = no such curve, though single readings can be large; an effect the other way counts as inactive or inconclusive.

SMILES | TDP1 cell noCPT | HT1080NT lethal | HT1080 IDH1KD tx | TDP1 cell CPT | KB-3-1 cytotox | KB-V1 MDR tox
COc1cccc(-c2nnc(SCc3ccc(C#N)cc3)n2Cc2ccco2)c1 | 23.1µM | . | . | ? | . | ?
O=c1cc(-c2cccc(F)c2)[nH]c2ccccc12 | 0.58µM | 1.8µM | 1.5µM | 1µM | 0.37µM | ?
O=C(CS(=O)(=O)c1ccccc1)Nc1nc(-c2ccc(F)cc2)cs1 | ? | . | . | ? | . | .
O=[N+]([O-])c1cnc2ccccc2c1 | . | . | . | . | . | .
CN(CC(=O)Nc1cccc(F)c1)C(=O)c1ccc(OCc2cn3ccccc3n2)cc1 | 15µM | . | . | ? | . | .
CCOC(=O)N1CCN(C(=O)c2ccccc2NC(=O)COc2ccccc2C)CC1 | 21µM | . | . | ? | . | .
Cc1nc(C(=O)Nc2ccc(Cl)cc2Cl)nn1-c1cc(OC(C)C)c(Cl)cc1Cl | ? | . | . | ? | . | .
CCn1c(NC(=O)c2ccc(COc3ccc(C)cc3[N+](=O)[O-])o2)nc2ccccc21 | ? | .[9.24 µM] | . | 16µM | . | ?
Cn1nnnc1NN=Cc1ccccc1 | . | . | . | . | . | 18µM
CC1(C)Cc2c(c(N3CCOCC3)nc3snc(NC(=O)c4ccccc4)c23)CO1 | . | . | . | . | . | .
CC(C)(C)OC(=O)N1Cc2cc3ccccc3nc2C1 | ? | . | . | ? | . | ?
COCCCN1C(=O)C(CC(=O)NCc2cccc3ccccc23)CC(C(=O)N2CCCCCC2)=C1C (centres undefined) | . | . | . | . | / | 10.5µM
CC(=O)c1cccc(-c2cnc3c(NC=O)cc(-c4ccccc4F)cn23)c1 | ? | . | . | ? | . | ?
Cc1ccc(NC(=O)C(C)SCc2nc3sc(C)c(C)c3c(=O)[nH]2)nc1 (centres undefined) | . | . | . | . | . | .
CN(C)S(=O)(=O)c1ccc(C(=O)NCCSc2c(-c3ccc(Br)cc3)[nH]c3ccccc23)cc1 | 2.31µM | / | / | 4.11µM | . | .
Cc1ccc(S(=O)(=O)N(C)C[C@H]2OCCCC[C@@H](C)Oc3ccc(NC(=O)Cc4ccccc4)cc3C(=O)N([C@H](C)CO)C[C@@H]2C)cc1 | ? | . | . | ? | . | .
CC(=O)Nc1sc(N/N=C\c2ccccc2Cl)nc1-c1cccs1 | 18µM | . | . | 16µM | . | ?
COc1cccc(OCC(Cn2c(C)nc3ccccc32)OC(C)=O)c1 (centres undefined) | 8.2µM | ? | ? | ? | . | .
Cc1ccc(C#CC[N+](C)(C)CC#Cc2ccccc2)cc1 | 1.84µM | ? | ? | 2.06µM | ? | .
Oc1ccc(C=Nc2ccccc2-c2nc3ccccc3[nH]2)c(O)c1 | . | . | . | . | . | ?
O=[N+]([O-])c1ccc(O)c(CN2CCCCCC2)c1 | . | . | . | . | . | .
CCC(=O)Nc1ccc(C(=O)CSc2nnc(-c3ccccc3F)n2C2CC2)cc1 | ? | . | . | ? | . | .
COc1ccccc1NS(=O)(=O)c1cc(NC(=O)c2cccnc2)ccc1N1CCCCC1 | 23µM | ? | . | ? | ? | ?
CCOc1ccc2nc(CN3CCN(Cc4ccsc4)C(CCO)C3)ccc2c1 (centres undefined) | 18µM | . | . | ? | . | .
CCc1ccc(-n2c(N3CCN(c4ccc(F)cc4)CC3)nc3ccccc3c2=O)cc1 | 12µM | / | / | 23µM | / | /
CC(C)Oc1ccc(CCc2nnc(SC(C)C(=O)O)n2-c2ccccc2)cc1 (centres undefined) | . | . | . | . | . | .
O=C(Nc1ccc(S(=O)(=O)NC2CCCCC2)cc1)c1ccc(Br)o1 | ? | . | ? | ? | ? | ?
CC(NC(=O)CN(C)CC(=O)Nc1cccc(F)c1)c1ccccc1 (centres undefined) | . | . | . | . | . | 18µM
COc1ccc(CN2CCC2(C)C(=O)NCc2ccc3c(c2)OCO3)c2ccccc12 (centres undefined) | ? | . | . | 23.1µM | . | .

Screening data (PubChem BioAssay)
